Sampled rows, rich in hits. Any-hit rate of the full collection: about 2%.
M4 PAM = human M4 muscarinic receptor positive allosteric modulators, primary screen, CHO-K1 cells, Fluo-8 calcium fluorescence; Muscarinic acetylcholine receptor M4 (Homo sapiens), P08173; CHO-K1 hM4/Gqi5, ACh EC20; 0% = ACh EC20, 100% = maximal ACh; activation, % at 3 µM; actives 0.4% (n = 360,000); AID 624126, 2012;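 active means activation above its plate's cutoff, the mean activation of sample wells plus 3 SD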
Target sequence (P08173 whole entry, looked up): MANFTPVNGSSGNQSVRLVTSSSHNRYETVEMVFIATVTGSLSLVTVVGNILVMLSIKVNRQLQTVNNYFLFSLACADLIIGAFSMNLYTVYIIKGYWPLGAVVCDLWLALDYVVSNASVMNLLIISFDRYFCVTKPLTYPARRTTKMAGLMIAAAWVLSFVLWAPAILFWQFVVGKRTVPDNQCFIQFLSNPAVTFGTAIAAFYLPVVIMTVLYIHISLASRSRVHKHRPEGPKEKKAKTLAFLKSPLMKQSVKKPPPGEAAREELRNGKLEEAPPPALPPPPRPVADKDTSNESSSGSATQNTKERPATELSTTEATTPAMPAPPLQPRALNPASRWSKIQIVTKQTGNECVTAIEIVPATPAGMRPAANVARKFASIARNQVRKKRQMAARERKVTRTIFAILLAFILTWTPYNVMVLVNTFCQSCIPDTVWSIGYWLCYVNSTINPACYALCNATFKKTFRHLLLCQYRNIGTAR
M1 PAM parental = nonselective calcium activators in parental CHO-K1 cells, primary screen, counter-screen for M1 PAM project, cell-based, Fluo-8 calcium fluorescence, full deck, 1536-well | ATP EC20; 0% at ATP EC20, 100% at ATP max | activation, % at 3 µM | actives 0.02% (n = 360,000) | AID 602247, 2012;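 active means activation above the run cutoff, the mean activation of all test compounds plus 3 SD, cut at about 40% in these data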;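 further: peak over basal fluorescence ratio in a 140 s read after ATP addition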
CHO-K1 Ca antag = M1 antagonist counterscreen hit in parental CHO-K1 cells | AID 602250 | ATP-induced calcium, Fluo-8 fluorescence | inhibition, % at 3 µM | actives 0.6% (n = 360,000);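 active means inhibition above a per-plate cutoff, the plate's mean sample inhibition plus 3 SD, cut at about 24% in these data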
CHO-K1 Ca ag = counter-screen for M1 agonists: effect in parental CHO-K1 cells. Fluo-8 calcium fluorescence; scaled to maximal ATP response, vehicle zero. actives 0.48% (n = 360,000). activation, % at 3 µM; in the data active means activation above about 15%;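 further: untransfected CHO-K1 host cells lacking M1 receptor as counterscreen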
M4 ag = human M4 muscarinic receptor agonists, primary screen, CHO-K1 cells, Fluo-8 calcium fluorescence; Muscarinic acetylcholine receptor M4 (Homo sapiens), P08173; CHO-K1 hM4/Gqi5; vehicle 0%, full acetylcholine response 100%; activation, % at 3 µM; actives 0.14% (n = 360,000); AID 624127, 2012;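 active means activation above the run mean over all test wells plus 3 SD, cut at about 32% in these data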;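 further: peak over basal fluorescence ratio per well then scaled between controls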
M4 antag = human M4 muscarinic receptor antagonists, primary screen, CHO cells, Fluo-8 calcium fluorescence | Muscarinic acetylcholine receptor M4 (Homo sapiens), P08173 | CHO-hM4 cells, ACh EC80 | inhibition, % at 3 µM | actives 0.73% (n = 360,000) | AID 624125, 2012;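 active means inhibition above its plate's cutoff, the mean inhibition of sample wells plus 3 SD, cut at about 27% in these data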
Large screens that a line does not name were inactive.

CC(C)NC(=O)CSc1ccccc1C(=O)N1CCN(S(=O)(=O)Cc2ccccc2)CC1	none
Cc1[nH]n(C(N)=S)c(=O)c1N=Nc1cccc([N+](=O)[O-])c1C	CHO-K1 Ca ag 26
O=C(Nc1ccc(-c2nc3cccnc3s2)cc1)c1ccc(Cl)nc1	CHO-K1 Ca ag 21
N#Cc1ccc(N2CCN(C(=O)c3cccc(F)c3)CC2)c(F)c1	M4 PAM 16.3
O=C(Nc1ccccc1Cl)c1cc(C2CCCN(C(=O)C3CCCCC3)C2)on1 (centres undefined)	none
CC1(C)CC(=O)C(N=Nc2ccc(OC(F)F)cc2)=C(O)C1	none
COc1ccccc1N1C(=O)c2cccc3c(N(C)CCO)ccc(c23)C1=O	none
Cc1[nH]n2c(=O)c(C#N)c(-c3ccccc3)nc2c1-c1ccccc1	CHO-K1 Ca antag 28
O=C(Nc1ccccc1)Nc1ccc(Cl)c(S(=O)(=O)N2CCOCC2)c1	CHO-K1 Ca ag 17.6
CC(=O)c1c(C)[nH]c(C(=O)COC(=O)C2(C)CC2(Cl)Cl)c1C (centres undefined)	CHO-K1 Ca ag 20
COc1ccccc1CNC(=O)C1CCCN1S(=O)(=O)c1ccc2c(c1)C(C)(C)C(=O)N2C (centres undefined)	none
CCOC(=O)c1c(NC(=O)COC(=O)Cn2cnc3c2c(=O)n(C)c(=O)n3C)sc(C)c1CC	M4 PAM 24
Cc1ccc(-c2nc3c(Cl)cc(C(F)(F)F)cn3c2Cc2ccccc2C(F)(F)F)cc1	none
COc1ccc(CN2CCN(C(=O)CC(C)C)CC2)cc1	none
O=C(Nc1cccc(N2C(=O)C=CC2=O)c1)c1cccs1	none
O=C(Nc1ccc(-c2nc3ccc(NC(=O)c4cccs4)cc3[nH]2)cc1)c1cccs1	M4 antag 46
COc1ccccc1NC(=O)CSCC(N)=O	none
CC(C)CC(NC=C1C(=O)OC(C)(C)OC1=O)C(=O)O (centres undefined)	M4 PAM 21
CCCCOCCCNC(=O)C[C@@H]1C[C@@]2(C(=O)OCC)CCC=C2N(Cc2ccco2)C1=O	none
CCOC(=O)C1=C(COC(=O)/C=C/c2ccc([N+](=O)[O-])cc2)NC(=O)NC1C (centres undefined)	none
CC1(C(=O)NC2CCCC2)CCC(=O)N1CCOc1ccccc1 (centres undefined)	CHO-K1 Ca antag 28
O=C(Nc1nnc(CCS(=O)(=O)c2ccc3ccccc3c2)s1)c1cccs1	M4 PAM 21
CCC(=O)OCC(=O)c1cc(C)n(-c2ccc(Br)cc2)c1C	none
C[C@@H](CO)NC(=O)[C@H]1O[C@@H](n2cnc3c(N)ncnc32)[C@H](O)[C@@H]1O	none
Cc1ccc(S(=O)(=O)N2C[C@H]3C(=O)C[C@@H](c4ccccc4F)N(S(=O)(=O)c4ccc(C)cc4)[C@H]3C[C@H]2c2ccccc2F)cc1	CHO-K1 Ca antag 29
O=C(NNC(=O)c1ccc(-n2cncn2)c([N+](=O)[O-])c1)c1cccc(Cl)c1	CHO-K1 Ca antag 47.5
COC(=O)c1cc2c(ccn2-c2ccc(F)cc2)n1CC(C)C	M4 PAM 16.6
O=C(O)c1cc(-c2ccccc2)n(-c2ccc(Cl)cc2)n1	none
O=C(NCCN1CCOCC1)c1ccc(NC(=O)C2COc3ccccc3O2)cc1 (centres undefined)	none
CC(Sc1nnc(-c2cccnc2)o1)C(=O)NC1CCCC1 (centres undefined)	none
CCCCNS(=O)(=O)c1cccc(NC(=O)[C@H]2C[C@H](O)[C@@H](CO)O2)c1	none
CC(C)(C)OC(=O)NCc1ccc(CNC(=O)c2[nH]cnc2C(=O)NCC(=O)OCc2ccccc2)cc1	M4 antag 38
CC(C)C[C@@]12C(=O)N(c3cccc(Cl)c3)C(=O)N1[C@H](c1ccc(Br)cc1)[C@@H]1C(=O)N(C(C)(C)C)C(=O)[C@@H]12	none
O=C(Nc1cccc(S(=O)(=O)N2CCCCCC2)c1)C1=COCCO1	none
O=C(COc1ccccc1)NC1CCS(=O)(=O)C1 (centres undefined)	none
CCN(C(=O)c1ccc(NC(=O)Cc2ccccc2)cc1)c1ccccc1	CHO-K1 Ca ag 16
CC1=C(C(=O)N(C)C)CC(CC(=O)NCCCCc2ccccc2)C(=O)N1CCCN1CCCC1=O (centres undefined)	M4 PAM 21.9
O=C(NCC1CCCO1)c1ccc(COc2ccccc2)cc1 (centres undefined)	none
O=C(C[n+]1ccccc1)Nc1ccc(Oc2ccccc2)cc1	M4 antag 46.8
